In PubChem BioAssay (EPA / NIEHS):
Results filed as inconclusive are left out. The source holds several records for some structures; these can differ, active in one and inactive in another. Active and inactive are the calls of the source. The calls were made as follows: active = hit-call score of the fitted dose curve at least 0.9, where 1 is the maximum; inconclusive = response in the unintended direction; inactive = score below 0.9.

Target: rat Thyrotropin Releasing Hormone Receptor (TRH), Trhr (gene 25570) (UniProt Q01717)
Sequence (Q01717 whole entry, looked up): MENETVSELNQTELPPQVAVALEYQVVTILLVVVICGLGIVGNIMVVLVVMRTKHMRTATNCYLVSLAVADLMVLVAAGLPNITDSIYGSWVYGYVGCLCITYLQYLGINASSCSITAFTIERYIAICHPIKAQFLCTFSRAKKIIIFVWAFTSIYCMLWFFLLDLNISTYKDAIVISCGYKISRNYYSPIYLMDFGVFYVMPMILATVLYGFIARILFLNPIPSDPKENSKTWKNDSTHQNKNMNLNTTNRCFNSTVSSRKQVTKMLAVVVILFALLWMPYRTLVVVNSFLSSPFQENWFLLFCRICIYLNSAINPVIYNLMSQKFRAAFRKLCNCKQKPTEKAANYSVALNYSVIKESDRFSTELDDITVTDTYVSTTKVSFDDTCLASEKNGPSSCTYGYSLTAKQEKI
Experiment: NVS_GPCR_rTRH: NovaScreen (NVS) G Protein-Coupled Receptor Assay for rat Thyrotropin Releasing Hormone Receptor (TRH) (AID 2283329);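 also: hit means lower bound tracer signal versus DMSO baseline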
Procedure: NVS_GPCR_rTRH is a biochemical, single-readout assay that uses extracted gene-proteins from Rat forebrain membranes in a tissue-based cell-free assay. Measurements were taken 4 hours after chemical dosing in a 48-well plate.NVS_GPCR_rTRH is one of one assay component(s) measured or calculated from the NVS_GPCR_rTRH assay. It is designed to make measurements of radioligand binding, a form of binding reporter, as detected with scintillation counting signals by Filter-based radiodetection technology.Data from the assay component NVS_GPCR_rTRH was analyzed into 1 assay endpoint. This assay endpoint, NVS_GPCR_rTRH, was analyzed in the positive analysis fitting direction relative to DMSO as the negative control and baseline of activity. Using a type of binding reporter, loss-of-signal activity can be used to understand changes in the binding as they relate to the gene Trhr. Furthermore, this assay endpoint can be referred to as a primary readout, because the performed assay has only produced 1 assay endpoint. To generalize the intended target to other relatable targets, this assay endpoint is annotated to the gpcr intended target family, where the subfamily is rhodopsin-like receptor.
Binding assays used specific radioligands (tritiated, iodinated) with non-radioactive competitive displacement ligands in agonist or antagonist protocols (as indicated) and various reference compounds and inhibitors to titrate specific binding to receptors and transporters. Most enzyme assays (CYPs, kinases, phosphatases, proteases, HDACs) used recombinant protein and specific substrates (fluorescence mostly, some colorimetric and radioactive) and inhibitors, followed by a biochemical separation of substrate and product. All assays for the biochemical HTS were initially run in duplicate at a single concentration (10 uM for CYP450 assays and 25 uM for all others). […] Each assay was run with positive and negative controls, and concurrent controls on every plate. The follow-up (secondary) screen tested active chemical-pairs in concentration series, as well as a few additional assays not tested in the primary screen, some selected negative inactives, and several cases re-run in the concentration series for confirmatory purposes.

Row | Structure (SMILES) | outcome
1 | ClC1C(Cl)C(Cl)C(Cl)C(Cl)C1Cl (stereo not given) | inactive
2 | C#CCN1C(=O)COc2cc(F)c(N3C(=O)C4=C(CCCC4)C3=O)cc21 | inactive
3 | CN1CSC(=S)N(C)C1 | inactive
4 | O=[N+]([O-])c1c(Cl)c(Cl)c(Cl)c(Cl)c1Cl | inactive

Target: human Peripheral-type Benzodiazepine Receptor (PBR), TSPO (gene 706) (UniProt P30536)
Sequence (P30536 whole entry, looked up): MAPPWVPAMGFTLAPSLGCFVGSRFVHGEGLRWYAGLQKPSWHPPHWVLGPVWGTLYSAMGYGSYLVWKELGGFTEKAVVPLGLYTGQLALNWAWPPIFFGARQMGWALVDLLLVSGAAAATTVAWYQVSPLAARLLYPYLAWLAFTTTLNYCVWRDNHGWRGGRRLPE
Experiment: NVS_MP_hPBR: NovaScreen (NVS) Membrane Protein Assay for human Peripheral-type Benzodiazepine Receptor (PBR) (AID 2283331);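 also: hits reduce radioligand binding relative to DMSO baseline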
How it was run: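 Scintillation counts of filter-bound radioligand served as read-out after 1 h chemical dosing of human colonic membrane preparations. Activity was scored as signal loss against DMSO; initial duplicates at 25 uM, confirmatory concentration series afterward.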

Row | Structure (SMILES) | AC50 | outcome
5 | CCOCN(C(=O)CCl)c1c(C)cccc1CC | 1.88 µM (active) | 
6 | CC1(C)C(C=C(Cl)Cl)C1C(=O)OC(C#N)c1ccc(F)c(Oc2ccccc2)c1 (stereo not given) |  | inactive
7 | CCC(C)(NC(=O)c1cc(Cl)c(C)c(Cl)c1)C(=O)CCl (stereo not given) | 25 µM (active) | 
8 | O=S1OCC2C(CO1)C1(Cl)C(Cl)=C(Cl)C2(Cl)C1(Cl)Cl (stereo not given) |  | inactive
9 | ClC1C(Cl)C(Cl)C(Cl)C(Cl)C1Cl (stereo not given) |  | inactive
10 | COc1nn(CSP(=S)(OC)OC)c(=O)s1 |  | inactive
11 | CC(C)OC(=O)Nc1cccc(Cl)c1 | 17.1 µM (active) | 
12 | CCN(CC)C(=O)SCc1ccc(Cl)cc1 | 22.2 µM (active) | 
13 | O=C(O)COc1ccc(Cl)cc1Cl |  | inactive
14 | CNC(=O)CSP(=S)(OC)OC |  | inactive
15 | COC(=O)c1ccccc1S(=O)(=O)NC(=O)Nc1nc(C)nc(OC)n1 |  | inactive
16 | O=C(O)CCCOc1ccc(Cl)cc1Cl |  | inactive

Target: rat Peripheral-type Benzodiazepine Receptor (PBR), Tspo (gene 24230) (UniProt P16257)
Sequence (P16257 whole entry, looked up): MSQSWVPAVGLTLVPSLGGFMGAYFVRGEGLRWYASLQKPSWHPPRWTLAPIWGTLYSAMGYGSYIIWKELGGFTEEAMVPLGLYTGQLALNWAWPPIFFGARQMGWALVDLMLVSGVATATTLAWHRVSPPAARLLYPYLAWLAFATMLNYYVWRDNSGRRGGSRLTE
Experiment: NVS_MP_rPBR: NovaScreen (NVS) Membrane Protein Assay for rat Peripheral-type Benzodiazepine Receptor (PBR) (AID 2283335)
How it was run: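 Rat kidney membranes; radioligand binding with displacement, filter-based scintillation counting, 1 h incubation. Primary screen in duplicate at 25 uM, actives followed in concentration series; loss of binding vs DMSO.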

Row | Structure (SMILES) | AC50 | outcome
17 | CCOCN(C(=O)CCl)c1c(C)cccc1CC | 1.45 µM (active) | 
18 | CC1(C)C(C=C(Cl)Cl)C1C(=O)OC(C#N)c1ccc(F)c(Oc2ccccc2)c1 (stereo not given) | 10.8 µM (active) | 
19 | CCC(C)(NC(=O)c1cc(Cl)c(C)c(Cl)c1)C(=O)CCl (stereo not given) | 0.0105 µM (active) | 
20 | O=S1OCC2C(CO1)C1(Cl)C(Cl)=C(Cl)C2(Cl)C1(Cl)Cl (stereo not given) |  | inactive
21 | ClC1C(Cl)C(Cl)C(Cl)C(Cl)C1Cl (stereo not given) | 14.1 µM (active) | inactive
22 | COc1nn(CSP(=S)(OC)OC)c(=O)s1 | 13.1 µM (active) | 
23 | CC(C)OC(=O)Nc1cccc(Cl)c1 | 4.63 µM (active) | 
24 | CCN(CC)C(=O)SCc1ccc(Cl)cc1 | 13.5 µM (active) | 
25 | CCCN(CCC)c1c([N+](=O)[O-])cc(C(F)(F)F)cc1[N+](=O)[O-] | 16.5 µM (active) | 
26 | O=C1c2ccccc2C(=O)N1SC(Cl)(Cl)Cl |  | inactive
27 | CNC(=O)CSP(=S)(OC)OC |  | inactive
28 | O=[N+]([O-])c1c(Cl)c(Cl)c(Cl)c(Cl)c1Cl |  | inactive
29 | O=C(O)CCCOc1ccc(Cl)cc1Cl |  | inactive
